Assay outcomes deposited in PubChem by National Center for Advancing Translational Sciences (NCATS).
Sfp PPTase inh: Sfp phosphopantetheinyl transferase inhibition; Q9F4F7; Biochemical Sfp PPTase activity, qHTS; Potency, µM, for inactives: largest response in the series, negative = inhibition, usual class: inhibitors; actives 3.5% (n = 310,000); AID 1490;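 further: the enzyme is Sfp with the accession as filed and its product quenches rhodamine fluorescence; 0% = enzyme reaction without inhibitor and -100% = no enzyme wells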
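Buffer: 50 mM Hepes-Na pH 7.6, 10 mM MgCl2, 0.01% Nonidet P-40, 0.01% BSA. Enzyme 15 nM, pre-exposed to compound 15 min; substrates then added and fluorescence change tracked over 30 min.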
G9a inh: G9a (human) methyltransferase inhibition; G9a H3K9 monomethylation, AlphaScreen, 2 h; actives 8.8% (n = 350,000); Potency, µM (series often up to 102 µM), for inactives: at the top dose activity, negative = inhibition, usual class: inhibitors; Q96KQ7; further: on the % scale 0 is the no-effect control and ±100 the full control effect; nearly all actives have a fitted effect of over 75% in size
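Using a bead-based AlphaScreen, monomethylated H3K9 product from 2 h room-temperature reactions (G9a 20 nM, peptide 500 nM, SAM 20 uM) was detected with 0.5 ug/mL rabbit anti-H3K9me1 antibody.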
BAZ2B inh: blocks human BAZ2B; AlphaScreen BAZ2B-H3K14Ac peptide displacement; Potency, µM (series often up to 114 µM), without a hit: at the highest dose activity change, negative = inhibition, most hits filed as inhibitors; actives 4.4% (n = 360,000); AID 504333; further: on the % scale 0 is the no-effect control and ±100 the full control effect; nearly all actives have a fitted effect of over 60% in size
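BAZ2B (50 nM) with biotin-H3(5-23)K14Ac peptide (50 nM) in PBS pH 7.4, 0.01% Tween-20, preformed 30 min, then compound 30 min at room temperature; top concentration 110uM. AlphaScreen streptavidin donor/nickel chelate acceptor beads (10 ug/mL final), 20 min dark, signal read.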
JMJD2A Tudor: JMJD2A Tudor domain (human) inhibition; Potency, µM (titrated, usually from 114 µM), without a hit: at the top dose activity change, negative = inhibition, actives largely listed as inhibitors; O75164; AID 504339; AlphaScreen JMJD2A-Tudor / H3K4me3 peptide binding; actives 4.4% (n = 390,000); further: on the % scale 0 is the no-effect control and ±100 the full control effect; nearly all actives have a fitted effect of over 50% in size
HP1b binding inh: HP1-beta chromodomain-methylated histone interaction inhibition. P83916. AlphaScreen HP1-beta / biotin-H3K9me3 peptide binding. Potency, µM (top dose mostly 114 µM), inactives show top-dose activity change, negative = inhibition, most hits filed as inhibitors. actives 0.56% (n = 390,000); further: nearly all actives have a fitted effect of over 70% in size
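AlphaScreen: HP1-beta (50 nM) preformed 30 min with biotin-H3(1-18)K9me3 peptide (50 nM) in PBS pH 7.4, 0.01% Tween-20. Compound added for 30 min at RT, then streptavidin donor/nickel chelate acceptor beads (10 ug/mL) for 30 min.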
Numbers without * were called inactive; ? = inconclusive; nt = not tested or not shown; [ ] = remark or other dose. Most compounds without a hit are left out; they make up all but 12% or so of the library. The call rests on the fitted dose curve; in most records, active means well fitted curve in the direction sought with a large enough effect; inconclusive means small, poorly fitted or top-dose-only effect, or another doubt; inactive means no such curve, though single readings can be large; an effect the other way counts as inactive or inconclusive. Potency means the concentration at half of the fitted maximal effect.

SMILES | Sfp PPTase inh | G9a inh | BAZ2B inh | JMJD2A Tudor | HP1b binding inh
Cc1ccc(S(=O)(=O)c2nc(-c3ccc(F)cc3)oc2N2CCOCC2)cc1 | -10.3% | 35.5µM* | -32.1% | -17.9% | 16.1%
CN(CCCNC(=O)C1CCC(=O)N1Cc1ccc(F)cc1)c1ccccc1 (configuration not stated) | 22.6% | 79.4µM* | -4.7% | -24.1% | 13.6%
Cc1cc(-c2ccccc2)nc2cc(C(N)=O)nn12 | -9.5% | 28.2µM* | -15.5% | -17.4% | 22.8%
CSc1nsc(SC)c1NC(=O)OCc1ccccc1 | -1.3% | 39.8µM* | -0.4% | -6.6% | 32.5%
COc1ccc(CCNC(=O)c2ccc3c(Cl)c4c(nc3c2)CCCC4)cc1OC | nt | -1.3%[59 µM] | -15.2% | -5.4% | 27.4%
CCc1ccc2oc(=O)cc(CN3CCC(C)CC3)c2c1 | 10.3% | 18.9%[59 µM] | -12.6% | -2.9% | 99.1%
COc1ccc(Br)cc1/C(C)=N/NC1=NCCN1 | -7.0% | ? | -0.5% | -26.2% | 8.1%
CCCCc1nnc(NC(=O)CN2C(=O)c3ccccc3C2=O)s1 | -8.3% | -34.2% | -36.6% | -0.6% | 19.3%
Nc1nnc(-c2ccc(F)cc2)s1 | -1.3% | -2.1%[0.501 µM] | -7.7% | -5.6% | 13.0%
COc1ccc(C(CC(=O)N2CCCC2)c2c(OC)cc(OC)c3c(-c4ccccc4)cc(=O)oc23)cc1 (configuration not stated) | -25.9% | 14.3%[12.7 µM] | 56.2µM* | 50.1µM* | -15.6%
CS(=O)(=O)N1CCc2ccc(NC(=O)C3CCCO3)cc2C1 (configuration not stated) | 4.6% | 79.4µM* | -9.9% | -11.7% | 52.4%
O=C(Cc1ccccc1)NC1c2ccccc2-c2ccccc21 | 79.4µM* | ? | -1.4% | -7.7% | 29.0%
CC(C)(C)Cc1nnc(NC(=O)CN2C(=O)c3ccccc3C2=O)s1 | ? | 35.5µM* | -26.4% | -0.7% | ?
CCCCn1c(NCc2ccccn2)nc2ccccc21 | 56.2µM* | ? | nt | -8.3% | 29.9%
O=C(CSc1nnc(Nc2ccccc2F)s1)Nc1cccc(S(=O)(=O)N2CCCCC2)c1 | 8.8% | 3.16µM* | -10.0% | ? | 6.9%
CCCCn1c(N)c(N(CCC(C)C)C(=O)CSc2nc3ccccc3n2C)c(=O)[nH]c1=O | nt | nt | nt | 79.4µM* | -39.0%
CCOc1ccc(C2c3c(oc4cc(C)c(C)cc4c3=O)C(=O)N2CCCN(C)C)cc1OC (configuration not stated) | -14.9% | 50.1µM* | -4.9% | -18.3% | 19.3%
COc1cc(CNc2cccc(C(=O)O)c2)cc(Br)c1OCC(=O)NC(C)(C)C | -5.5% | 1.2%[59 µM] | -29.6% | -15.4% | 4.6%
Cc1[nH]c2ccccc2c1/C=N/NC(=O)c1cccc([N+](=O)[O-])c1 | -1.5% | -44.7% | -24.7% | -0.8%[11.4 µM] | -10.5%
CCN1CCN(C(=O)CCCCCn2c(=O)[nH]c3cc(C(=O)OC)ccc3c2=O)CC1 | 13.3% | ? | 4.2% | -18.4% | 12.9%
COc1cc2c(cc1OC)-c1n[nH]c(=S)n1C(C)(C)C2 | -11.3% | 3.98µM* | -2.7% | 39.8µM* | 41.0%
CCC(C)NC(=O)C1CCN(S(=O)(=O)c2ccc3c(ccn3CC)c2)CC1 (configuration not stated) | nt | 0.3%[59 µM] | -2.1% | 3.5% | 26.7%[57 µM]
CCOC(=O)C(C)Sc1ccc2nnc(-c3ccc(F)cc3)n2n1 (configuration not stated) | ? | 7.94µM* | -0.2% | -5.8% | 40.2%
Cc1oncc1C(=O)Nc1cccc(C#N)c1 | 2.1% | 21.7% | -11.4% | 2.0% | 26.2%
Cc1ccc2nc(NC(=S)NC(=O)c3ccco3)sc2c1 | ? | 50.1µM* | -7.5% | -16.3% | -11.0%
SMILES | Sfp PPTase inh | G9a inh | BAZ2B inh | JMJD2A Tudor | HP1b binding inh
S=c1[nH]nc(-c2cc3ccccc3o2)n1Cc1ccccc1 | 1.9% | 1.12µM* | ? | -26.7% | -16.5%
COC(=O)c1ccc2c(=O)n(CCCCCC(=O)O)c(=S)[nH]c2c1 | -11.2% | 44.7µM* | -27.6% | 50.1µM* | 42.2%
COc1ccc(N2CCN(c3nc(NCCc4ccc(OC)c(OC)c4)nc(OC)n3)CC2)cc1 | 3.3% | 11.2µM* | 39.8µM* | 25.1µM* | ?
O=C(CC(Nc1ccccc1Cl)C(=O)OCC(=O)c1cccs1)c1ccccc1 (configuration not stated) | 44.7µM* | 10µM* | -3.6% | -8.4% | 51.1%
Cc1noc(C)c1CSCC(=O)Nc1nc(-c2ccc(F)c(F)c2)cs1 | nt | -4.4% | -27.5% | -11.7% | 21.1%
COc1c2c(cc3c1C(c1c(O)c4ccccc4oc1=O)N(C)CC3)OCO2 (configuration not stated) | -7.2% | nt | nt | nt | nt
CC(Cl)C(=O)NNc1cccc(Cl)n1 (configuration not stated) | 50.1µM* | -24.1%[59 µM] | 4.1% | -6.6% | -0.7%
NNc1ccc(Cc2ccc(Cl)cc2Cl)nn1 | 5.8% | -24.3% | 2.82µM* | 28.2µM* | 23.0%
COc1cc(OC)nc(Oc2ccccc2C=O)n1 | nt | nt | nt | -7.6% | 18.6%
Brc1ccccc1/C=N/N1CCCCC1 | 5.5% | -4.8%[2.33 µM] | ? | ? | -28.8%
O=C(Nc1ccccc1C(=O)O)C1=NN=CC1 | -7.1% | 50.1µM* | -8.8% | -30.1% | ?
O=C1NC(=S)SC1=C1CCCCCC1 | 35.5µM* | ? | ? | -19.0% | 10.1%
CCc1ccccc1NC(=O)CSc1ncc2c(n1)-c1ccccc1N(C)S2(=O)=O | nt | 8.0%[59 µM] | 31.6% | -7.8% | 60.8%
Oc1ccc(NC(=S)N=Nc2c(O)[nH]c3ccccc23)cc1 | -8.4% | 50.1µM* | -14.6% | ? | ?
COc1ccc(S(=O)(=O)N(CC(=O)NCCSc2ccccc2)c2ccc(Cl)cc2)cc1 | nt | -26.7%[59 µM] | 1.5% | -1.7% | 17.7%
CCN(C(=O)COC(=O)Cn1c(=O)oc2ccccc21)c1c(N)n(Cc2ccccc2)c(=O)[nH]c1=O | nt | nt | nt | -11.8% | 23.0%
COc1cccc(-c2nc(NC(C)(C)C)c3ccccc3n2)c1O | ? | ? | ? | ? | -10.5%
CCNC(=O)NC(=O)CSc1ccc(S(=O)(=O)N2CCCCC2)cn1 | nt | ? | 3.5% | -5.3% | 44.0%
Cc1nn(-c2ccccc2)c2nc(-c3ccncc3)cc(C(=O)NCc3ccco3)c12 | -24.9% | 50.1µM* | -0.6% | ? | -12.3%
Oc1ccc(N=Nc2nc(-c3ccccc3)c(-c3ccccc3)[nH]2)cc1 | 16.1% | 20µM* | 11.2µM* | 22.4µM* | -71.7%
COc1ccc(C(CC(=O)N2CCCC2)c2c(OC)cc(OC)c3ccc(=O)oc23)cc1 (configuration not stated) | 14.6% | 3.9%[59 µM] | -14.1% | -11.0% | 23.6%
COc1cc(-c2cc(C(=O)NCc3ccco3)c3ccccc3n2)cc(OC)c1OC | -13.8% | 50.1µM* | -35.3% | -28.4% | 9.9%
COc1ccccc1/C=C1\SC(=S)N(Nc2nc(C)cc(C)n2)C1=O | -29.4% | ? | 1.7% | -26.5% | 27.4%
CC(=O)NS(=O)(=O)c1ccc2c(c1)C(=O)c1cc(S(=O)(=O)NC(C)=O)ccc1-2 | 14.5% | 9.4%[0.501 µM] | -9.9% | -5.0% | 2.4%
Cc1ccc(CNC(=O)Nc2cc(C(=O)NCc3cccc(F)c3)ccc2N2CCCC2)cc1 | nt | 26.3%[59 µM] | 13.6% | -8.6% | 78.1%
COc1cccc(-c2ccc3ncnc(NCc4cccc(F)c4)c3c2)c1 | nt | 8.2%[12.7 µM] | -20.4% | nt | nt
COc1ccc(-c2sc3ccccc3c2-c2ccc(OCCN3CCCCC3)cc2)cc1 | nt | nt | nt | 44.7µM* | -15.0%
CSc1ccc(-c2sc(Nc3ccccc3)n[n+]2-c2ccccc2)cc1 | ? | 35.5µM* | 44.7µM* | 56.2µM* | -26.8%
